# Compound activity as filed in PubChem.
# BCR signal inh – blocks chronic active B-cell receptor signaling; ABC-DLBCL IkBa-CBG/CBR reporter, luminescence ratio, 4 h; AID 493014; 340,000 compounds, 0.05% hits; Potency, µM (series often up to 46.1 µM), for inactives: at the top dose activity change, negative = inhibition, usual class: inhibitors; active = well fitted inhibition curve with a large enough effect in the signal ratio, with a control signal flat, not every such curve was filed as active; inconclusive = small, poorly fitted or top-dose-only effect, or effect the other way, or a change in a side signal; the % refers to the signal ratio;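 also: potency is read from the fitted curve at half-maximal effect; plate controls were basal doxycycline-induced cells for no effect and cells given 10 µM MG132 for full effect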
#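 TMD8 ABC-DLBCL cells carrying doxycycline-inducible green luciferase fused to IkappaBalpha plus unfused red luciferase were exposed to compounds (up to 46 uM) for 4 hrs at 37C. Activity came from the overlap-corrected green/red luminescence ratio.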
# TDP1 cell CPT – growth inhibition of DT40 Tdp1-/-;hTDP1 cells with camptothecin (screen for TDP1 inhibitors); chicken DT40 Tdp1-/-;hTDP1 cells + 20 nM CPT, ATP luminescence, 48 h; 420,000 compounds, 12% hits; Potency, µM (highest dose often 46.2 µM), without a hit: at the highest dose activity change, negative = growth inhibition, usual class: inhibitors; also: potency is read from the fitted curve at half-maximal effect; % is scaled to controls: 0 for no effect and ±100 for the full control effect; nearly all actives have a fitted effect of over 55% in size
#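 Cell growth measured by CellTiter-Glo luminescence after a minimum 48 h, 37 C compound exposure with 20 nM CPT in Tdp1-knockout DT40 cells stably expressing hTDP1, seeded 400/well; qHTS titration format.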
# IL1B secr inh – inflammasome signaling inhibition, IL-1 beta readout; THP-1 LPS/ATP IL-1B secretion, AlphaLISA, 16 h; stronger effect = lower value; activity change, % at 57.5 µM; AID 743279; 360,000 compounds, 4.7% hits; in the data active = activity change below about -50%; inconclusive = mostly about -30% to -49%; also: % is scaled to controls: 0 for no effect and ±100 for the full control effect
#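 Secreted IL-1B measured by AlphaLISA bead assay after 16 h compound exposure of THP-1 cells; compounds (final up to 57.5 uM) added 1 h before LPS (250 ng/mL) and ATP (1.25 mM) stimulation; lower signal means less secretion.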
# SW480 rerep – inducers of DNA re-replication in SW480 colon cancer cells | SW480 DNA re-replication, Hoechst DNA content imaging, 48 h | Potency, µM (titrated, usually from 46.1 µM), for inactives: at the highest dose re-replication activation, most hits filed as activators | 340,000 compounds, 1.8% hits | AID 624297; also: potency is read from the fitted curve at half-maximal effect; % of control where 0% means no effect; nearly all actives have a fitted effect of over 55% in size
#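 Treated cells incubate 48 hr (37 C, 5% CO2), are stained 40 min with Hoechst, and nuclear fluorescence is enumerated; a rise in nuclei with high DNA signal marks re-replication.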
# DT40 TDP1 no CPT – qHTS for Inhibitors of human tyrosyl-DNA phosphodiesterase 1 (TDP1): qHTS in cells in absence of CPT; Potency, µM (series often up to 46.2 µM), for the others: at the highest dose activity change, negative = growth inhibition, usual class: inhibitors; 420,000 compounds, 15% hits; DT40 Tdp1-/- hTDP1 cells, no CPT, ATP luminescence, 48 h; also: potency is read from the fitted curve at half-maximal effect; % is scaled to controls: 0 for no effect and ±100 for the full control effect; nearly all actives have a fitted effect of over 55% in size
#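 Growth of hTDP1-complemented DT40 Tdp1-knockout cells is measured by ATP luminescence after at least 48 hr compound exposure at 37 °C, with DMSO substituting for the 20 nM CPT used in the parallel screen.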
# MCF10A rerep – induces DNA re-replication in MCF 10a normal breast cells | Potency, µM (doses to about 46.1 µM), without a hit: top-dose activity, positive = re-replication, most hits filed as activators | MCF 10A DNA re-replication, Hoechst nuclear intensity, 48 h | 350,000 compounds, 2.9% hits; also: potency is read from the fitted curve at half-maximal effect; % of control where 0% means no effect; nearly all actives have a fitted effect of over 50% in size
# * = called active by the depositor; u = inconclusive; x = not tested or not shown; [ ] = dose if it differs, or a comment. Most compounds without a hit are left out; they make up all but 19% or so of the library. Unless noted, calls follow the shape of the dose curve; as a rule, active = well fitted curve in the direction sought with a large enough effect; inconclusive = small, poorly fitted or top-dose-only effect, or another doubt; inactive = no such curve, though single readings can be large; an effect the other way counts as inactive or inconclusive.
SMILES,BCR signal inh,TDP1 cell CPT,IL1B secr inh,SW480 rerep,DT40 TDP1 no CPT,MCF10A rerep
COc1ccc(-c2cc(C(C)=O)c(C)n2CCC(=O)NC2CCCCC2)cc1,u,23µM*,x,x,u,x
Cc1cc(Cl)c(OCCCn2ccnc2)c(Br)c1,u,u,-72*,-9%,u,12%
CN(CC(=O)Nc1ccccc1Sc1ccccc1)Cc1nc2ccccc2c(=O)[nH]1,u,u,-18,u,18µM*,u
Cc1ccc([N+](=O)[O-])cc1Nc1nc(N2CCCC2)nc(N2CCCC2)n1,u,u,14,0%,u,u
CCCNc1nc2c(c(=O)n(C)c(=O)n2C)n1CCc1ccccc1,u,5µM*,-23,-7%,7.1µM*,11%
Oc1ccc(Cl)cc1/C=C/c1ccc2cccc(O)c2n1,u,u,6,21µM*,26µM*,u
CC1(Cc2ccccc2F)C(=O)Nc2c(Cl)ccc(Cl)c21 (centres undefined),x,u,30,x,u,x
COc1ccc2c(c1)CCC1C2CC[C@@]2(C)C(O)CCC12 (some centres undefined),x,-21%,x,x,-3%,x
O=C(c1ccccc1)c1nccc2ccccc12,u,-10%,12,-1%,-23%,u
Cc1noc(C)c1S(=O)(=O)N1CCCCC1,u,-3%,-13,u,16%,-6%
Cc1nc(NCc2cccnc2)c2c3c(sc2n1)CCCC3,10%,u,-20,-8%,u,10%
CC(C)(N=NC(C)(C)C(=N)N)C(=N)N,x,u,x,x,5%,x
Cc1cc(/C=N/NC(=O)C(=O)NCc2ccccn2)c(C)n1-c1cccc(Br)c1,2%,u,-3,-6%,u,-2%
COc1ccc2[nH]cc(CCNC(=O)CCC3CCCCC3)c2c1,2%,-21%,3,2%,u,8%
O=C(CNCCC1=CCCCC1)Nc1ccc(N2CCCCCC2)cc1,-19%,21µM*,-87*,u,21µM*,u
Cn1ncc2c(N)nc(NCCO)nc21,x,1%,-9,-6%,-4%,0%
COc1ccc(S(N)(=O)=O)cc1C(=O)N(C)CC(=O)Nc1ccc(N2CCOCC2)cc1,5%,-11%,-1,-3%,2%,1%
CCN(CC(=O)Nc1ccccc1OC)CC(=O)Nc1c(Cl)ccc(C)c1Cl,-7%,u,14,-6%,15µM*,1%
Cc1ccc(NC(=O)C(=O)NCC(c2cccnc2)N2CCN(Cc3ccccc3)CC2)cc1C (centres undefined),x,16µM*,x,x,16µM*,x
Cc1[nH]n(-c2ccc(Br)cc2)c(=O)c1/C=N/NC(=O)c1ccccc1,u,4.6µM*,80,u,2.9µM*,-2%
O=C(N/C=N/OCc1ccc(Cl)cc1Cl)NOCc1c(Cl)cccc1Cl,x,21µM*,-5,21%,23µM*,u
CC(C)OC(=O)c1c(NC(=O)c2cccc(C(F)(F)F)c2)sc2c1CCCC2,x,-3%,x,x,-24%,x
COc1cc([N+](=O)[O-])ccc1NC(=S)NNC(=O)CCC(=O)Nc1ccccc1Cl,8%,-13%,12,0%,14%,5%
C[C@H](CO)N1C[C@H](C)[C@@H](CN(C)Cc2ccccc2)Oc2c(NS(=O)(=O)c3cn(C)cn3)cccc2C1=O,u,u,34,1%[9.22 µM],u,-31%
COc1ccc(N=C2S/C(=C\c3cc(C)n(C)c3C)C(=O)N2C)cc1,u,u,-19,u,6.5µM*,23%
SMILES,BCR signal inh,TDP1 cell CPT,IL1B secr inh,SW480 rerep,DT40 TDP1 no CPT,MCF10A rerep
CC(C)(C)CNC(=O)[C@]1(C)CCC[C@@]2(C)C3CC[C@@]4(C)C[C@]3(CCC21)CC4=O (some centres undefined),-3%,u,41,2%,23µM*,9%
Cc1cc(S(=O)(=O)N2CCCCC2)ccc1OCC(=O)N1CCCC1,6%,2%,3,-9%,-15%,10%
C[C@H](CO)N1C[C@H](C)[C@H](CN(C)S(=O)(=O)c2cccc(F)c2)OCc2ccccc2-c2c(n(C)c3ccccc23)C1=O,x,10µM*,-24,x,16µM*,x
CCCCCN(C(=O)CCC(=O)OCC(=O)N(C)c1ccccc1)c1c(N)n(CCCC)c(=O)[nH]c1=O,10%,-12%,-5,-1%,2%,0%
O=C(NNC(=O)c1ccccc1OCc1ccccc1)c1ccccc1O,u,5.8µM*,143,u,3.7µM*,0%
COc1ccc(CCNc2ccc(C(CC(N)=O)NC(=O)c3ccc(Br)cc3)cc2[N+](=O)[O-])cc1 (centres undefined),-3%,23µM*,-16,u,16µM*,u
O=C(COC(=O)CNC(=O)c1ccccc1)NC12CC3CC(CC(C3)C1)C2,x,-27%,-7,x,-27%,x
O=C(NC1C2CCCC1CN(C1CC1)C2)c1ccc(Cl)cc1 (centres undefined),4%,u,-19,6%,29µM*,6%
CC1(C(=O)NS(=O)(=O)c2ccc(Cl)cc2)CCN1C(=O)c1ccccc1CCc1ccccc1 (centres undefined),x,2%,-3,x,-20%,x
COc1ccc2c(c1)-c1nc(NC(=O)c3ccc(OC)c(Br)c3)sc1CC2,x,u,x,x,8.2µM*,x
O=C(N/N=C/c1ccc[nH]1)c1cccnc1,-2%,15µM*,4,-3%,6.5µM*,0%
Cc1ccc2oc(-c3cc(NC(=O)c4oc5ccccc5c4C)ccc3Cl)nc2c1,x,0.016µM*,x,x,-81%,x
O=[N+]([O-])c1cccnc1N/N=C/c1ccccc1O,1%,u,47,0.82µM*,9.2µM*,-4%
Cc1cc(Br)c(OCc2ccc(C(=O)N/N=C3\CC4CC=CC34)cc2)c(Br)c1 (centres undefined),2%,-29%,-9,-3%,15µM*,15%
CN1CCN(c2ccnc(-c3cccnc3)n2)CC1,x,2%,x,x,2%,x
Cc1ccnc2nc(C(=O)OCC(=O)N(Cc3ccccc3)C(C)C)nn12,0%,2%,-6,-4%,-18%,-3%
Cc1[nH]c2ccccc2c1SCCNC(=O)c1ccc(Br)o1,u,-16%,-82*,-4%,u,-10%
CCOCC(=O)Nc1c(C(=O)N2CCN(c3ncccn3)CC2)oc2ccccc12,-11%,u,-12,-5%,12µM*,-3%
